SENP7 inh: SENP7 protease inhibitors, primary screen, biochemical, luminescence, uHTS; inhibition, % at 5 µM; hit rate 1.5% among 330,000; Sentrin-specific protease 7 (Homo sapiens), Q9BQF6; AID 434973, 2010; recombinant SENP7, Z-RLRGG-aminoluciferin luminescence, 40 min;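 active = inhibition above about 50% at the single test dose, limit read from the data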
SENP8 block-1: human SENP8 protease inhibitors, primary screen, biochemical, fluorescence, Nedd8 protein substrate, uHTS | Sentrin-specific protease 8 (Homo sapiens), Q96LD8 | recombinant SENP8 | inhibition, % at 20 µM | hit rate 0.64% among 360,000 | AID 602440, 2012; in the data active = inhibition mostly above about 40%, no sharp cut-off; inactive = mostly below about 27%
AHR act: AHR activators, primary screen, cell-based, luminescence, luciferase reporter, human. activation, % at 5 µM. AHR-responsive luciferase reporter cells. AID 2796, 2010. Aryl hydrocarbon receptor (Homo sapiens), P35869. hit rate 2.5% among 320,000; in the data active = activation above about 47%
SENP6 inh: SENP6 protease inhibitors, primary screen, biochemical, luminescence, uHTS; hit rate 1.8% among 330,000; Recombinant SENP6 catalytic domain, aminoluciferin luminescence; Sentrin-specific protease 6 (Homo sapiens), Q9GZR1; inhibition, % at 10 µM;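 active = inhibition above about 50% at the single tested dose, limit read from the data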
Target sequence (Q9GZR1 628-1112 limits assumed): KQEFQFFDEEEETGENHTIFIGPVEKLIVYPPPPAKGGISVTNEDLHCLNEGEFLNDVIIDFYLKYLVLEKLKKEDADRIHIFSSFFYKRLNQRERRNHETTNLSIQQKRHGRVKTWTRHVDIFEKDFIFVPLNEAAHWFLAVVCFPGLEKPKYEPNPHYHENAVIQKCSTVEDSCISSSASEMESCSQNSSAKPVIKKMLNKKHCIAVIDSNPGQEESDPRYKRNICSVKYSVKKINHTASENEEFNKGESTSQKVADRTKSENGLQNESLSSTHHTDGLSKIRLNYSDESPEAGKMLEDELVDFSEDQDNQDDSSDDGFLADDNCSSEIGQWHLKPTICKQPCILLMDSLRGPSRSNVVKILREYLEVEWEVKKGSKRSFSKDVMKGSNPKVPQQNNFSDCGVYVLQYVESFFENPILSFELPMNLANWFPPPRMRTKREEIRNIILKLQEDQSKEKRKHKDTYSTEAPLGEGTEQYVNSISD
EBI2 antag: EBI2 receptor antagonists, beta-arrestin recruitment, primary screen, cell-based, luminescence, 7a,25-OHC stimulation, uHTS; inhibition, % at 5 µM; G-protein coupled receptor 183 (Homo sapiens), P32249; hit rate 0.81% among 360,000; 7a,25-OHC stimulated; in the data active = inhibition above about 38%;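 also: enzyme fragment complementation signal reports receptor beta-arrestin coupling in cells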
SENP8 block-2: SENP8 protease inhibitors, primary screen, biochemical, luminescence. AID 2540, 2010. hit rate 1.2% among 330,000. purified SENP8, Z-RLRGG-aminoluciferin cleavage. Sentrin-specific protease 8 (Homo sapiens), Q96LD8. inhibition, % at 10 µM; in the data active = inhibition above about 50%
EBI2 conf: EBI2 antagonist hit retest, beta-arrestin, confirmation, cell-based, single concentration, luminescence, 7a,25-OHC stimulation. shares compounds with EBI2 antag. 7a,25-OHC antagonism. inhibition, % at 5 µM. hit rate 29% among 2,400;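 active = inhibition of at least 50%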
EBI2 agonist: EBI2 agonist activity of antagonist hits, confirmation, counter-screen for EBI2 antagonist project, cell-based, single concentration, agonist mode, luminescence; activation, % at 5 µM; EBI2-expressing cells, 60 min; 0% vehicle, 100% 7α,25-dihydroxycholesterol control; 2,400 tested, under 10 active; shares compounds with EBI2 antag;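 active = activation of at least 50%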
bGal cs: E. coli beta-galactosidase enzyme inhibition, confirmation, counter-screen for EBI2 antagonist project, biochemical, luminescence, single concentration; shares compounds with EBI2 antag; purified beta-galactosidase, luminescent Galacton Star, 15 min; inhibition, % at 5 µM; hit rate 1% among 2,400; AID 652176, 2013;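 active = replicate-average signal at least 3 plate SD below neutral wells, shown as high inhibition, flagging enzyme-inhibiting false positives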;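 also: higher means stronger loss of beta-gal luminescence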
Numbers stand for hits; – = inactive; · = not tested or not shown. Only some compounds are listed: those with a hit (about 5% of all), similar ones and a draw of the others.

SMILES	SENP7 inh	SENP8 block-1	AHR act	SENP6 inh	EBI2 antag	SENP8 block-2	EBI2 conf	EBI2 agonist	bGal cs
COc1ccc(Nc2nc(-c3cccs3)nc3ccccc23)cc1	–	–	–	–	–	–	·	·	·
O=C1CC2(CCN(C(=O)c3ccc(Br)cc3)CC2)Oc2ccccc21	–	–	–	–	54	–	–	–	–
COc1ccc(S(=O)(=O)N(C)C[C@H]2Oc3ccc(NC(=O)c4ccncc4)cc3C(=O)N([C@H](C)CO)C[C@@H]2C)cc1	–	–	–	–	–	–	·	·	·
CCN1C(=O)/C(=C/c2nc3ccccc3c(=O)n2-c2ccccc2)c2ccccc21	–	–	–	–	45	–	51	–	–
CCOC(=O)c1sc(NC(=O)/C=C/c2cnn(CC)c2C)c(C(=O)OCC)c1C	–	–	–	–	40	–	–	–	–
Cc1nc(C)c(-c2csc(Nc3ccc(F)cc3)n2)s1	–	–	–	–	46	–	52	–	–
CC1(CCc2ccccc2)NC(=O)N(CC(=O)N2CC(=O)Nc3ccccc32)C1=O (stereo unspecified)	–	–	–	–	–	–	·	·	·
O=C(c1ccc(F)cc1)N1CCN(c2ccc([N+](=O)[O-])cc2-n2cccc2)CC1	–	–	–	–	55	–	–	–	–
O=C(Nc1ccc(S(=O)(=O)N2CCCCC2)cc1)C1CC(=O)N(c2ccc(Cl)cc2)C1 (stereo unspecified)	–	–	–	–	89	–	56	–	–
Cc1nc(N/N=C/c2ccc(O)cc2)c2cnn(-c3ccccc3)c2n1	–	–	–	–	53	–	–	–	–
Cc1ccc(C)c(Oc2cc(NC(=O)CCCn3nc(C)c([N+](=O)[O-])c3C)cc([N+](=O)[O-])c2)c1	–	–	–	–	44	–	–	–	–
O=C(c1cc(-c2ccc(Br)cc2)n[nH]1)N1CCN(C(=O)c2ccccc2Br)CC1	–	–	–	–	84	–	52	–	–
Oc1ccc(O)c(C=NNC(=S)NC2CC3CC2C2C=CCC32)c1 (stereo unspecified)	·	–	·	·	49	·	–	–	–
Cc1cccc(C)c1-n1nnnc1C(c1ccnc2ccccc12)N(CCN(C)C)Cc1ccccc1 (stereo unspecified)	·	–	·	·	–	·	·	·	·
COc1ccc(S(=O)(=O)N2CCN(C(=O)c3cc(-c4ccc(Br)cc4)n[nH]3)CC2)cc1OC	–	–	–	–	72	–	–	–	–
C=CCn1c(-c2cccs2)nc2ccccc21	–	–	–	–	–	–	·	·	·
OCCN=Cc1c(O)[nH]c2ccccc12	–	–	–	–	–	–	·	·	·
Cc1ccc(C(=O)Nc2cc3c(oc2=O)CCCC3=O)cc1	–	–	–	–	–	–	·	·	·
O=c1[nH]c(CN2CCN(S(=O)(=O)/C=C/c3ccccc3)CC2)nc2ccccc12	–	–	–	–	46	–	–	–	–
Brc1cccc(Nc2nc(-c3cccnc3)cs2)c1	–	–	70	–	42	–	–	–	–
O=C(CC(=O)c1cccc([N+](=O)[O-])c1)Nc1ccccc1Cl	–	–	–	–	–	–	·	·	·
COCCCn1c(SCc2ccccc2)nc2cc(OC)c(OC)cc2c1=N	–	–	–	–	54	–	–	–	–
Cc1ccc(N2CC(C(=O)Nc3ccc(S(=O)(=O)NCC4CCCO4)cc3)CC2=O)cc1 (stereo unspecified)	–	–	–	–	51	–	–	–	–
O=C(c1ccc2nc[nH]c2c1)N1CCN(c2cccc(C(F)(F)F)c2)CC1	–	–	·	–	–	–	·	·	·
COc1ccc(CSc2nnnn2-c2ccc(C(N)=O)cc2)cc1[N+](=O)[O-]	–	–	–	–	–	–	·	·	·
SMILES	SENP7 inh	SENP8 block-1	AHR act	SENP6 inh	EBI2 antag	SENP8 block-2	EBI2 conf	EBI2 agonist	bGal cs
CCOC(=O)C1(Cc2cccc(OC)c2)CCCN(Cc2cc(OC)c(O)c(OC)c2)C1 (stereo unspecified)	–	–	–	–	82	–	58	–	–
CCc1cc2cc(C(=O)N3CCN(c4ccccc4)CC3)sc2s1	–	–	–	–	83	–	–	–	–
CCc1cc2cc(C(=O)N3CCN(Cc4ccccc4)CC3)sc2s1	–	–	–	–	97	–	85	–	–
O=C(COc1ccc(Cl)cc1Cl)N1CCCN(C(=O)COc2ccc(Cl)cc2Cl)CC1	–	–	–	–	–	–	·	·	·
Cc1ccc(NC(=O)CN(C)C(=O)CSc2nnc(C(F)(F)F)n2C)cc1	–	–	–	–	–	–	·	·	·
CCCS(=O)(=O)NC(=O)C1(C)CCN(C(=O)c2cccnc2Oc2ccccc2)C1 (stereo unspecified)	·	–	·	·	–	·	·	·	·
Cc1ccc(OCC(=O)N2CCC3(CC2)CC(=O)c2ccccc2O3)cc1	–	–	–	–	86	–	60	–	–
CS(=O)(=O)N(CC(=O)N1CCN(c2ccccc2F)CC1)c1cc(C(F)(F)F)ccc1Cl	–	–	–	–	65	–	–	–	–
O=C(/C=C/c1ccc(Br)cc1)N1CCN(c2cccc(C(F)(F)F)c2)CC1	·	–	–	·	94	·	81	–	–
COc1ccc(-c2cc(C(=O)N3CCN(S(=O)(=O)c4ccccc4)CC3)[nH]n2)cc1	–	–	–	–	48	–	–	–	–
O=[N+]([O-])C1=CC=C2C(=NC3(CCCCC3)N2O)C1=NCCc1ccccc1	–	–	·	–	–	–	·	·	·
Nc1c(Cl)ncnc1N/N=C/c1ccc2ccccc2n1	·	–	–	·	62	·	84	–	–
